# High-throughput results deposited in PubChem by ICCB-Longwood Screening Facility, Harvard Medical School.
# Ba CapD inh – Bacillus anthracis CapD inhibitors, primary screen, biochemical, fluorescence intensity; z-score (test concentration not listed); purified CapD enzyme, fluorescence intensity read-out; active compounds read low; hit rate 0.23% among 140,000; CapD gamma-glutamyltranspeptidase (Bacillus anthracis Ames Ancestor); in the data active = z-score mostly below about -2.9, no sharp cut-off; inactive = mostly above about -1.9
# Active calls of the source: *; i = inactive. Many of the other results were omitted from the sample, so hits are more common in it than they were.
SMILES,Ba CapD inh
O=C1/C(=C\c2ccsc2)CC/C1=C/c1ccsc1,-0.21
O=C(CN1CCN(c2ccc(C(F)(F)F)cn2)CC1)Nc1ccc(OC(F)(F)F)cc1,-0.26
O=C(c1ccccc1)c1cc2ccc(O)cc2oc1=O,-6.3*
CCC(=S)/C=C1/Sc2ccc(Cl)cc2N1CC,18
CCOC(=O)c1sc2nc(C)nc(N3CCc4ccccc4C3)c2c1C,3.2
COc1ccc(NC(=S)NN)cc1Cl,0.15
COc1ccc(Oc2ccc([N+](=O)[O-])cc2C(=O)O)cc1,-1.1
CC(=O)N1c2nonc2N(C(C)=O)c2nonc21,-11*
CCCCN(CC)Cc1ccc(CNC(=S)Nc2cccc(F)c2)o1,0.48
COc1ccc2[nH]cc(CCN3C(=O)c4ccccc4C3=O)c2c1,0.28
CCOC(=O)c1cccc(O)c1O,-2.7*
O=C(COCCn1cc(-c2ccc(Cl)cc2)cn1)NCc1cccc(C(F)(F)F)c1,-0.4
O=C(c1ccccc1)C1C(=O)c2ccccc2C1=O,-2.4
CCCNC(=O)Cc1ncn[nH]1,1.9
N#CC(=C1CCCCC1)c1nc2ccccc2s1,0.07
Cc1cc(C(=O)O)c(C)n1-c1ccc(Cl)cc1,-0.14
COc1ccc(OC)c(NC(=O)c2cc3ccc(OC)cc3oc2=Nc2ccc(C(=O)O)cc2)c1,0.07
Cc1noc(/C=C/N(C)C)c1S(=O)(=O)N1CCCC(C(=O)NC2CCCCC2)C1 (centres undefined),1.7
CCOc1ccc(CC(=Nc2ccccc2O)C2=C(O)CC(C)(C)CC2=O)cc1OCC,-0.79
CCCN1CCC(NC(C)CCCC(C)(C)O)CC1 (centres undefined),-0.4
COC(=O)c1cccc(N2C(=O)/C(=C\c3cccnc3)SC2=S)c1,-0.35
Oc1ccc(-c2nc3ccccc3[nH]2)cc1,15
CCCCN(C)c1nc(-c2ccc(OC)cc2)nc2ccccc12,12
O=C(Nc1ccccc1)c1cccc(S(=O)(=O)NCC23CC4CC(CC(C4)C2)C3)c1,0.035
COc1ccc(N2CCN(S(=O)(=O)c3ccc(F)c(C(=O)Nc4cccc(Cl)c4C)c3)CC2)cc1,0.64
SMILES,Ba CapD inh
Cc1ccc(CNC(=O)c2ccccc2NC(=O)C(F)(F)F)cc1,-0.45
CSc1nc(C)c2c(n1)CCCC2,0.005
O=[N+]([O-])c1ccc(CSc2nc(NCC3CCCO3)c3ccccc3n2)cc1 (centres undefined),-0.24
CC1CCCCN1C(=O)Cn1ncc2c1-c1ccccc1OC2 (centres undefined),-4*
CCOC(=O)/C(C#N)=C/Nc1cc(C)no1,-4.2*
COC(=O)C1Sc2[nH]c(=O)sc2C(c2ccc(Cl)cc2)C1C(=O)OC (centres undefined),0.1
c1ccc(-c2nnsc2-c2nc3ccccc3[nH]2)cc1,1.6
COc1ccc(/C=C/C(=O)C2(O)CCCCC2)cc1,-0.88
CCN(CC)c1ccc(CNc2ccc3c(c2)ncn3C)cc1,57
O=C1Nc2ccccc2C12OCC1(CO2)CC2C=CC1C2 (centres undefined),0.85
CN1C(=O)/C(=C/c2ccc(I)o2)C(=O)NC1=S,-9.7*
CCOC(=O)c1sc2nc(CC(=O)OC)nc(N3CCC(C(=O)OCC)CC3)c2c1C,0.47
CN(C(=O)c1c[nH]c2ccc(S(=O)(=O)N3CCC4(CC3)OCCO4)cc2c1=O)C1CCCCC1,20
CCCNC(=O)c1cc(-c2ccco2)on1,-4.7*
COCCNC(=O)c1ccc(C(=O)NCCOC)cc1,0.13
C[N+]1(Cc2nc3ccccc3[nH]2)CCOCC1,-0.68
O=C(Nc1ccc([N+](=O)[O-])cc1)c1ccccc1O,-0.78
Nc1nnc(N2CCCCC2)s1,-0.38
COc1cccc(C2C(C(=O)Nc3ccccc3)=C(C)N=C3SCC(=O)N32)c1 (centres undefined),-2.1
C/C(=N\N1C(=O)c2ccccc2C1=O)C1C(=O)c2ccccc2C1=O,-0.46
CC1CS/C(=C(/C(=O)O)C(=O)/C=C/c2cccc(O)c2)S1 (centres undefined),-5.4*
COc1ccc(NC(=O)CSc2nc3c(cc2C#N)CCC3)cc1,0.06
CC(C)SC1=NSC2=NC(=O)/C(=C\c3ccc(-c4cccc(C(=O)O)c4)o3)C(=N)N21,-13*
O=C1CCCC2=C1C(c1cccs1)Nc1ccccc1N2 (centres undefined),-3.5*
CN(C)/C=C/C=C1\N=C(c2ccccc2)OC1=O,-7*
SMILES,Ba CapD inh
COC(=O)C1C(=O)C2=C(CC1C)Nc1ccccc1NC2c1ccccc1C (centres undefined),-4*
COc1c(Cl)cc(Cl)cc1C1N(Cc2ccccc2)CCN1Cc1ccccc1,-0.54
Cc1ccc(/C=C2\N=C(c3ccccc3)OC2=O)o1,-2.7
CC(C)c1ccccc1NC(=O)C1CCCCC1,0.28
COc1cccc(C(=O)NN)c1,0.76
O=C1NC(=O)C(=Cc2ccc(OCc3ccc(C(=O)O)cc3)c(Br)c2)C(=O)N1,-0.22
COc1cc(C=C(C#N)C#N)ccc1O,-4.3*
CC1(C)SC(=S)N(/N=C/c2ccco2)C1N(O)C(=O)Nc1ccc(Cl)c(Cl)c1 (centres undefined),-0.66
CCn1c2ccccc2c2cc(CN(C)Cc3ccccc3)ccc21,25
C/C(=C\C(=O)c1ccc(C)o1)Nc1ccc(C(=O)O)cc1C,-4*
CCOC(=O)C1=C(C)N=c2s/c(=C\c3cccc(OC)c3OC)c(=O)n2C1c1cc(OC)ccc1OC (centres undefined),0.25
N#CCC(=O)c1cccc(Cl)c1,-0.12
CCOC(=O)c1oc2ccc3c(c2c1C)C(=O)CC1(CCC(C)CC1)O3 (centres undefined),0.64
O=C(/C=C/c1ccco1)/C=C/c1ccco1,0.035
CC1(C)Cc2ccccc2-c2nc(-c3ccccc3)n(CCO)c(=O)c21,7.3
COc1ccc(C2Nc3cccc4cccc(c34)N2)cc1O,63
Cc1ccc(C)n1-c1ccc(SCC(=O)O)cc1,-3.4
CC1CCc2nc(NC(=S)NCc3ccco3)sc2C1 (centres undefined),-0.36
CC(Sc1nc2ccccc2s1)C(=O)O (centres undefined),0.095
O=C(CCSc1ccc(Cl)cc1)NCc1ccncc1,0.24
Cc1ccccc1C(=O)Nc1c(C(=O)N2CCOCC2)oc2ccccc12,-1.4
O=C(O)CSc1ncccc1[N+](=O)[O-],-0.92
CSc1sc2ccccc2[n+]1C,0.51
O=C(N=Nc1c(O)[nH]c2ccccc12)C(O)c1ccccc1 (centres undefined),-2.2
CNc1cc(Nc2cccc(C)c2)c2c3c(onc13)-c1ccccc1C2=O,-0.39
SMILES,Ba CapD inh
COc1ccc(CCNC(=O)c2sc3ncnc(N4CCN(c5ccccn5)CC4)c3c2C)cc1OC,-0.91
Cc1cc(-c2ccccc2)nc2cc(C(=O)NCC3CCCO3)nn12 (centres undefined),i
O=C(O)CN1C(=O)/C(=C\c2cc(Cl)cc(Br)c2O)SC1=S,-2.3
CC(=O)Nc1ccc(NC(=O)c2ccco2)cc1,0.43
O=C(/C=C/c1ccco1)C1(O)CCCCC1,-5.6*
CCN(CC)c1ncnc2sc3c(c12)CCCC3,-0.17
N#CC(C#N)=Cc1ccc(O)c(Cl)c1,-5.4*
Cc1[nH]c2ccccc2c1CN1CCN(c2ccc(F)cc2)CC1,0.48
CCc1ccc(N2C(=O)/C(=C/c3cccn3C(C)(C)C)C(=O)NC2=S)cc1,8.6
O=c1c2ccccc2n2nncc2n1Cc1ccccc1F,0.41
CCc1nc(CN2CCN(c3ccc(F)cc3)CC2)c(C)[nH]1,-1.8*
CCOC(=O)c1c(CN2CCN(c3ccccc3)CC2)oc2cc(Br)c(OC(C)=O)cc12,-0.34
COC(=O)c1scc(C)c1NC(=O)c1cccc(C(F)(F)F)c1,0.96
O=C(c1ccccc1)c1cc(Br)ccc1NC(=O)c1cc2ccccc2oc1=O,0.24
